# Screens deposited in PubChem BioAssay by National Center for Advancing Translational Sciences (NCATS).
# Pf growth 48h: inhibits P. falciparum growth in the first generation, 48 h. P. falciparum luciferase growth in erythrocytes, 48 h. Potency, µM (doses to about 28.7 µM), most hits filed as inhibitors. 310,000 compounds, 5.9% hits
#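 Growth was read as firefly luciferase luminescence after a 48 h, 37 C, 5% CO2 exposure of compounds to reporter-bearing P. falciparum cultures (0.1% parasitemia, 2% hematocrit final) in Albumax-supplemented RPMI 1640.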
# MARV entry inh: inhibitors of Marburg virus binding or cell entry. AID 540276. Potency, µM (top dose mostly 37.8 µM), actives largely listed as inhibitors. Marburg virus pseudotyped entry inhibition, cell reporter. 300,000 compounds, 1.8% hits; calls by dose curve; tested in HEK293 cells
# CHX counter: affects cycloheximide protein synthesis inhibition readout, counter-screen. AID 2314. max response, %. 300,000 compounds, 12% hits. cell reporter, cycloheximide protein synthesis inhibition counterscreen; in the data active means max response mostly above about 13%, no sharp cut-off; inactive means mostly below about 14%; further: read at 38.3 µM for the half of the compounds with a filed dose
# Lassa entry inh: blocks Lassa virus binding to or entry into cells | Lassa virus pseudotype entry inhibition, cell reporter | Potency, µM (titrated, usually from 37.9 µM), most hits filed as inhibitors | 300,000 compounds, 1.2% hits | AID 540256; calls by dose curve; tested in HEK293 cells; further: nearly all actives have a fitted effect of over 50% in size
# Pf growth 96h: P. falciparum growth inhibition at 96 hours | P. falciparum luciferase reporter growth, 96 h | Potency, µM (top dose mostly 28.7 µM), most hits filed as inhibitors | 320,000 compounds, 6.9% hits | AID 504834
#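 Luminescence readout: decreased luciferase signal marks inhibited growth of reporter-expressing P. falciparum in infected red cells (2% hematocrit, 0.05% parasitemia final), exposed to compound two generations (96 h, 37 C, 5% CO2).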
# Shiga inhibitor: blocks Shiga toxin action in Vero cells. Vero cells, Shiga toxin protein synthesis inhibition reporter. inhibition, % at 38.7 µM. 290,000 compounds, 9.2% hits. AID 2315; in the data active means inhibition mostly above about 28%, no sharp cut-off; inactive means mostly below about 43%
# Numbers stand for hits; – = inactive; ? = inconclusive; · = not tested or not shown; + = active, no number. The list is not random: actives were taken first. Their share in the collection is about 19%. Unless noted, the call rests on the fitted dose curve; in most records, active means well fitted inhibition curve with a large enough effect; inconclusive means small, poorly fitted or top-dose-only effect, or another doubt; inactive means no such curve, though single readings can be large or run the other way.
SMILES,Pf growth 48h,MARV entry inh,CHX counter,Lassa entry inh,Pf growth 96h,Shiga inhibitor
CCOC(=O)c1cc(C#N)c(N2CCNCC2)nc1C(F)(F)F,?,–,–,–,–,–
CCOc1cc(CNCc2cccs2)cc(Br)c1OC,–,–,–,–,–,–
CCCCOc1cccc(C(=O)Nc2ccc(NC(=O)c3cccs3)cc2)c1,–,?,–,?,4.7µM,–
O=S(=O)(/C=C/c1ccccc1)Oc1ccccc1,·,?,28,?,3.3µM,–
Nc1ccn([C@@H]2O[C@H](CO)[C@@H](O)C2O)c(=O)n1 (some centres not stated),–,?,–,?,–,–
O=C(NC1CC2CCCC(C1)N2C(=O)Nc1ccc(Cl)c(C(F)(F)F)c1)C1CC1 (configuration not stated),?,–,–,–,–,–
Cc1ccnc(N2C(=O)OC(C)(C)C2(C)O)c1 (configuration not stated),–,–,–,–,8.3µM,–
CCc1ccc(NC(=O)CCCn2nc(C)c3c(C)n(-c4ccccc4)nc3c2=O)cc1,·,·,·,–,·,·
Cc1cc2nc(N=C(N)N)nc(C)c2cc1C,?,·,–,·,–,–
CC(=O)c1cccc(Nc2nc(-c3cccc([N+](=O)[O-])c3)cs2)c1,–,?,38,?,–,103
O=C(/C(=C(\[O-])c1ccccc1)[n+]1ccc2ccccc2c1)c1ccc([N+](=O)[O-])cc1,–,–,–,–,–,–
CN(C)c1nc(N)nc(-c2cccnc2)n1,–,–,–,–,?,–
CNC(=S)SCCOc1ccc(C)cc1,–,–,–,–,–,–
O=C(NC12CC3CC(CC(C3)C1)C2)c1ccc(N2CCNCC2)c([N+](=O)[O-])c1,5.2µM,–,–,–,?,–
CC1CCN(C(=O)COC(=O)c2c[nH]c3ccccc23)CC1,–,?,·,–,–,·
C[C@@H](CN1C2=NC[C@H](Cc3ccccc3)N2C[C@H]1Cc1ccc(O)cc1)NC(=O)CCC1CCCCC1,?,·,–,·,15µM,–
Cc1cc(C(=O)COC(=O)Cc2n[nH]c(=O)c3ccccc23)c(C)n1-c1cccc(C(F)(F)F)c1,9.28µM,11.2µM,–,?,2.94µM,–
O=C(CCC(=O)N/N=C/c1c[nH]c2ccccc12)NCc1ccccc1,–,?,–,–,?,–
Cc1ccccc1C(=O)NNC(=O)CSc1nc(-c2ccccc2)cc(=O)[nH]1,–,–,–,–,?,–
C/C(=N\NC(=O)c1cc(O)cc(O)c1)c1ccc(NC(=O)Cc2ccccc2)cc1,–,–,21.7,–,–,70.2
COc1ccc(CN2CCN(c3nc4ccccc4s3)CC2)cc1,–,–,–,–,–,–
Oc1ccc2ccccc2c1C=NCc1ccccc1,?,·,–,·,13.1µM,–
Cc1ccc(-c2ccc(/C=N/c3ncn[nH]3)o2)cc1Cl,–,?,17,?,–,–
O=C(Nc1ccc(F)cc1F)c1sccc1SCc1cccc(C(F)(F)F)c1,–,–,–,–,?,–
Nn1c(-c2ccccc2Cl)nnc1-c1ccccc1Cl,–,–,32,–,–,+
SMILES,Pf growth 48h,MARV entry inh,CHX counter,Lassa entry inh,Pf growth 96h,Shiga inhibitor
Cc1ccc(C)c(N2CCN(S(=O)(=O)c3cc(C(=O)Nc4cc(Cl)cc(Cl)c4)ccc3F)CC2)c1,·,·,·,–,·,·
Cc1c(C(=O)Nc2ccc(Br)cc2F)oc2ccc(S(=O)(=O)N3CCCCC3)cc12,·,·,·,–,·,·
CC(=O)Nc1ccc(S(=O)(=O)Nc2ccc3c(c2)OCO3)cc1,–,–,–,–,–,–
CC(C)(C)c1cc(C(=O)Nc2cccnc2)cc(C(=O)Nc2cccnc2)c1,·,?,–,–,0.83µM,–
CCNC(=S)NC1CC2CCC(C1)N2Cc1ccccc1 (configuration not stated),–,0.92µM,–,–,?,–
O=[N+]([O-])c1ccccc1OCCCn1cnc2ccccc21,–,?,34.2,–,2.33µM,54.0
CCn1cc(CN2CCC(n3nccc3NC(=O)CCc3ccccc3)CC2)cn1,–,?,–,–,–,–
Cc1nc(/C(N)=N/OC(=O)c2cccc(Cl)c2)c(C(F)(F)F)o1,–,·,11,·,–,–
Cc1ccc(Nc2nc(Cl)nc(NC(C)(C)C)n2)cc1,–,·,54,·,–,60
COc1cc2cc[n+](Cc3ccc([N+](=O)[O-])cc3)cc2cc1OC,4.65µM,·,–,·,3.29µM,–
